TTR transcr act: TTR transcription activation, primary screen; SH-SY5Y TTR promoter Gaussia luciferase, luminescence; 100% = recombinant luciferase protein wells; activation, % at 16.7 µM; 1.3% of 92,000 active; AID 1117267;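 active means activation above the mean of all tested compounds plus 3 SD, cut at about 9.5% in these data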;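 further: cells exposed to compounds for one day before reading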
HuH7 TTR inh: counter-screen for TTR activators: TTR transcription inhibitors in HuH7 cells; shares compounds with TTR transcr act; HuH7 TTR promoter-Gaussia luciferase reporter, luminescence; inhibition, % at 16.7 µM; 4% of 1,100 active;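 active means average inhibition above the solvent-only control wells' mean plus 3 SD, cut at about 15% in these data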;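 further: inhibitors lower well luminescence so higher value means more inhibition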
TTR act confirm: human TTR transcription activation, confirmation | shares compounds with TTR transcr act | SHSY5Y TTR promoter Gaussia luciferase, luminescence; 100% = purified Lucia enzyme wells, no cells | activation, % at 16.7 µM | 1,100 tested, under 10 active;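 active means mean activation above a set limit taken from the earlier primary screen, cut at about 11% in these data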
Each line names hits and unclear results; the compound was inactive in the other large screens (follow-up assays come after a bar, where shown). This excerpt belongs to a sample that is enriched for hits.

O=C(NC1CC1)C(Cl)c1ccccc1 (stereo not given)	none
O=Cc1cc(CCC(=O)O)ccc1O	TTR transcr act 11 | HuH7 TTR inh inactive | TTR act confirm inactive
CC(C)C[C@H]1CN(CCCC[C@@H]2CNC(=O)C(=O)N2CC2CCCCC2)C(=O)C(=O)N1CCC1CCCCC1	none
CCCC[C@H](C(=O)N(C)c1ccccc1)[C@@H](O)c1ccc(Cl)cc1	none
Cc1ccccc1NC(=O)C1C2CCC(O2)C1C(=O)O (stereo not given)	none
CCCCCc1c(-c2ccc(Br)cc2)ncn1CCc1ccccc1OC	none
Cc1ccc(Nc2c3c(nc4ncnn24)CCC3)cc1	TTR transcr act 20 | HuH7 TTR inh 24 | TTR act confirm inactive
COC(=O)c1cc(NC(=O)c2c(F)c(F)c(F)c(F)c2F)cc(C(=O)OC)c1	none
O=S(=O)(N/N=C/c1ccc(OC2CSC2)cc1)c1ccccc1	TTR transcr act 11.6 | HuH7 TTR inh inactive | TTR act confirm inactive
C[C@H]1C2CC(OC(=O)Nc3ccc(F)cc3)C(C2)[C@H]2CCCCN21 (stereo not given in full)	none
CC(C)n1nnnc1C1c2ccccc2OCC(=O)N1Cc1cccc(C(F)(F)F)c1 (stereo not given)	none
Cc1cc(N2CCN(C)CC2)nc2ccc(NC(=S)N3CCCCCC3)cc12	TTR transcr act 9.7 | HuH7 TTR inh inactive | TTR act confirm inactive
CCCCN1C[C@@H]2CSCCS(=O)(=O)N2C1=O	none
COc1ccc(CCN2C(=O)CCC2(C)c2nnnn2Cc2ccccc2)cc1OC (stereo not given)	none
CN(CC(=O)Nc1ccc(S(N)(=O)=O)cc1)Cc1ccccc1F	TTR transcr act 16.1 | HuH7 TTR inh inactive | TTR act confirm inactive
O=C(COC(=O)c1cccc(OC(F)F)c1)Nc1ncccn1	none
Nc1c(N2CCCCC2)c2ccccc2oc1=O	none
CCOc1ccc(/C=C2/C(=N)N3OC(C)=CC3=NC2=O)cc1OC	TTR transcr act 9.9 | HuH7 TTR inh inactive | TTR act confirm inactive
O=C(O)/C=C/C(=O)Nc1ccc(C2(c3ccc(NC(=O)/C=C/C(=O)O)cc3)c3ccccc3-c3ccccc32)cc1	none
COc1cc(C2(c3ccc(O)c(OC)c3)C(=O)N(C)c3ccc(C)cc32)ccc1O	none
CCN(CC)C(=O)O[C@H]1CC[C@@]23CCCN2C(=O)CCC[C@H]3C1	none
C=CCN(Cc1ccc(OC)cc1OC)C(C#Cc1ccccc1)c1ccccc1 (stereo not given)	none
CC1CCCN1CC#CC(O)(c1ccccc1)c1ccccc1 (stereo not given)	none
O=C(COC(=O)C(Cc1ccccc1)NC(=O)c1ccc(Cl)cc1)c1ccc(Cl)cc1 (stereo not given)	none
C=CCNC(=S)NCC=C	none
O=C(/C=C/[C@H]1O[C@@H](n2cnc3c(NC(=O)c4ccccc4)ncnc32)[C@H](O)[C@@H]1O)NCCc1c[nH]c2ccccc12	none
C#Cc1ccc([C@@H]2C=C(C(=O)N3CCOCC3)O[C@H](OCC)[C@H]2CCCO)cc1	none
Cc1cc(N2CCN(C)CC2)nc2ccc(NC(=S)NCCN3CCc4ccccc4C3)cc12	none
CN(C1=NS(=O)(=O)N=C(N(C)c2ccccc2)O1)c1ccccc1	none
Cc1ccc(C)c(OCC(=O)O/N=C(\N)c2cccnc2)c1	none
Cc1cc(NC(=O)C2CCCCC2)ncc1NC(=O)c1ccccn1	TTR transcr act 14 | HuH7 TTR inh inactive | TTR act confirm inactive
COC(=O)c1ccccc1SC1CC(=O)N(c2ccccc2)C1=O (stereo not given)	TTR transcr act 20.6 | HuH7 TTR inh inactive | TTR act confirm inactive
CCOC(=O)C1CCN(C(=O)Cn2nc(C)n3nc(-c4ccc(OC)cc4)cc3c2=O)CC1	TTR transcr act 11 | HuH7 TTR inh inactive | TTR act confirm inactive
Cc1cccc(/C(N)=N/OC(=O)Cc2cccc3ccccc23)c1	none
Cc1nc(-c2ccc(Cl)cc2)sc1C(=O)NNC(=O)C(C)C	none
Cc1cc(C)c(C#N)c(SCc2ccc([N+](=O)[O-])cc2)n1	none
COc1ccc(NC(=O)c2cc(C)on2)cc1OC	none
CN1C2Cc3c(n(C)c4ccccc34)C1CC=C2CO (stereo not given)	none
CCOC(=O)C1(C)CCCN1C(=O)c1cccc2ccccc12 (stereo not given)	none
Cc1cccc(NC(=O)CN(C)C(=O)C2CCCC2)c1C	none
COc1ccc2nc(NC(=O)CSc3ccccc3)sc2c1	none
O=C(NCCc1c[nH]c2ccccc12)OCc1cn(Cc2ccccc2F)nn1	none
CCCC(=O)OCC(=O)Nc1ccccc1Sc1ccccc1	TTR transcr act 11 | HuH7 TTR inh inactive | TTR act confirm inactive
CC(=O)C1C(C)CC2C3CCC4CC(=O)CCC4(C)C3CCC21C (stereo not given)	none
CCN(CC)S(=O)(=O)c1ccc(N2CCOCC2)c(NC(=O)Cc2ccc(Cl)cc2)c1	none
